Consider 4 molecules from PubChem BioAssay (NCI).

Among the test systems are NCI-H23 lung; NCI-H226 lung; NCI-H322M lung; HOP-62 NSCLC; NCI-H460 lung; HOP-92 NSCLC; NCI-H522 lung; A549/ATCC NSCLC; 786-0 renal; COLO 205 colon; DU-145 prostate; K-562 leukemia; MALME-3M melanoma; MDA-MB-231 breast; RXF 393 renal; SF-268 CNS; SF-295 CNS; SF-539 CNS; UACC-257 melanoma; M14 melanoma.
What all share (experiment): NCI-60 one-dose screen, 48 h (100 = growth as untreated, 0 = no growth, -100 = all killed)
What all share (details): 10 µM unless noted

Several values for one entry are separate records, joined by “and”; a condition that tells them apart may be missing. Equal entries are not always repeated. Compounds without any hit were thinned out: in the full panel of roughly 83,000, 20% have a hit.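 Testing used 96-well plates and a 48-hour single-concentration exposure. Example: -40 means 40% of the starting cells died.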 Activity calls are given as the source filed them. How the source made its calls: active means growth percent below 10; inactive means the rest.

Consider `COc1cc(C(=O)c2ccc3c(c2)OCO3)cc(OC)c1OC`, for which the growth is 49.2% (inactive) and 40.8% (inactive) with NCI-H23 lung; 52.4% (inactive) and 72.9% (inactive) in the assay on NCI-H226 lung; 41% (inactive) and 55.4% (inactive) in the assay on NCI-H322M lung; 38.8% (inactive) and 41.6% (inactive) in the assay on HOP-62 NSCLC; 14.3% (inactive) and 10.9% (inactive) with NCI-H460 lung; 37.9% (inactive) and 62.8% (inactive) in the assay on HOP-92 NSCLC. The growth in the assay on NCI-H522 lung was 44.6% (inactive) and -30.4% (active); with A549/ATCC NSCLC, 33.9% (inactive) and 34.9% (inactive); in the assay with 786-0 renal, 56.2% (inactive) and 46% (inactive); in the assay with COLO 205 colon it was 19.2% (inactive) and 20.8% (inactive); in the assay on DU-145 prostate, 10.4% (inactive) and 27.7% (inactive); with K-562 leukemia, 10.7% (inactive). Further, the growth in the assay with MALME-3M melanoma was 14.5% (inactive) and 34.1% (inactive); with MDA-MB-231 breast it was 53.2% (inactive) and 47.4% (inactive); in the assay on RXF 393 renal, 28.3% (inactive) and 4.22% (active); in the assay on SF-268 CNS, 37.3% (inactive) and 40.6% (inactive); in the assay on SF-295 CNS it was 9.91% (active) and 9.21% (active); with SF-539 CNS, 18.4% (inactive) and -1.47% (active). The growth in the assay on UACC-257 melanoma was 18.6% (inactive) and 49.4% (inactive); with M14 melanoma, 21% (inactive) and 19.9% (inactive).

Take `O=C1c2ccccc2C(=O)N1/N=C/c1ccc2c(c1)OCO2`: the growth is 120% (inactive) in the assay on NCI-H23 lung; 101% (inactive) in the assay with NCI-H226 lung; 95.1% (inactive) in the assay on NCI-H322M lung; 104% (inactive) with HOP-62 NSCLC; 112% (inactive) with NCI-H460 lung; 74.4% (inactive) with HOP-92 NSCLC. The growth with NCI-H522 lung was 64.5% (inactive); with A549/ATCC NSCLC it was 87.7% (inactive); in the assay with 786-0 renal, 104% (inactive); with COLO 205 colon it was 99.5% (inactive); in the assay with DU-145 prostate, 116% (inactive); with K-562 leukemia it was 99.8% (inactive). The growth in the assay with MALME-3M melanoma was 110% (inactive); in the assay with MDA-MB-231 breast it was 87.2% (inactive); with RXF 393 renal, 107% (inactive); with SF-268 CNS, 103% (inactive); in the assay with SF-295 CNS, 129% (inactive); in the assay with SF-539 CNS, 101% (inactive). For the same molecule, the growth in the assay on UACC-257 melanoma and in the assay on M14 melanoma was 99.7% (inactive) in each case.

With `CCN(CC)CCNc1cc(-c2cccc(OC(F)(F)F)c2)nc2ccc(N3CCCC3)cc12`, the growth with NCI-H23 lung was 65.9% (inactive) and -7.71% (active) and 34.2% (inactive); in the assay with NCI-H226 lung, 74.3% (inactive) and 47.8% (inactive) and 63.7% (inactive); in the assay on NCI-H322M lung it was 29.2% (inactive) and 18.9% (inactive) and 58.3% (inactive); with HOP-62 NSCLC it was 51.6% (inactive) and 3.4% (active) and 34.8% (inactive); with NCI-H460 lung it was 27.2% (inactive) and 0.777% (active) and 11.8% (inactive); with HOP-92 NSCLC, -83.3% (active) and -7.78% (active) and 20.8% (inactive). Moreover, the growth in the assay on NCI-H522 lung is 60.8% (inactive) and -30.5% (active) and 23% (inactive); in the assay with A549/ATCC NSCLC, 55% (inactive) and 3.66% (active) and 29.9% (inactive); with 786-0 renal, -59.9% (active) and 1.27% (active) and 21.2% (inactive); in the assay on COLO 205 colon, 32.5% (inactive) and -76.5% (active) and -46.9% (active); with DU-145 prostate, 60.6% (inactive) and 19% (inactive) and 45.4% (inactive); in the assay with K-562 leukemia, -23% (active) and -25.5% (active) and -21% (active). Moreover, the growth with MALME-3M melanoma was -50.9% (active) and -42.3% (active) and -14.1% (active); in the assay on MDA-MB-231 breast, 0.557% (active) and -6.72% (active) and -8.3% (active); with RXF 393 renal it was 16.3% (inactive) and -15.5% (active) and 34.2% (inactive); in the assay with SF-268 CNS, 61.1% (inactive) and 18.8% (inactive) and 34.5% (inactive); in the assay on SF-295 CNS it was 72% (inactive) and -26.3% (active) and 35.1% (inactive); in the assay on SF-539 CNS it was 31.6% (inactive) and -38.2% (active) and 56.9% (inactive). Also, the growth with UACC-257 melanoma was 62.5% (inactive) and -10.1% (active) and -0.682% (active); in the assay on M14 melanoma, -85.8% (active) and -56.6% (active) and -63.5% (active).

For `Cc1ccc(S(=O)(=O)Nc2nc3ccccc3nc2Nc2ccc3nsnc3c2)cc1`, the growth with NCI-H23 lung is 48.7% (inactive) and 37.8% (inactive); in the assay on NCI-H226 lung it was 72.9% (inactive) and 72.7% (inactive); with NCI-H322M lung it was 58.5% (inactive) and 50.6% (inactive); in the assay on HOP-62 NSCLC, 48.5% (inactive) and 84.9% (inactive); in the assay with NCI-H460 lung it was 32.1% (inactive) and 29.2% (inactive); in the assay with HOP-92 NSCLC, 6.25% (active). Moreover, the growth is 34.8% (inactive) and 23.3% (inactive) with NCI-H522 lung; 31% (inactive) and 38.4% (inactive) with A549/ATCC NSCLC; 46.9% (inactive) and 45.1% (inactive) in the assay on 786-0 renal; 44.5% (inactive) and 76% (inactive) with COLO 205 colon; 71.2% (inactive) and 62.5% (inactive) with DU-145 prostate; 32.8% (inactive) and 35.3% (inactive) in the assay with K-562 leukemia. For the same molecule, the growth was 33.3% (inactive) and 9.84% (active) in the assay with MALME-3M melanoma; 73.7% (inactive) and 68.8% (inactive) with MDA-MB-231 breast; 80.3% (inactive) and 87.8% (inactive) in the assay on RXF 393 renal; 52.2% (inactive) and 54.5% (inactive) in the assay on SF-268 CNS; 25.2% (inactive) and 26.7% (inactive) in the assay with SF-295 CNS; 63.9% (inactive) and 60.8% (inactive) with SF-539 CNS. The growth in the assay on UACC-257 melanoma is 27% (inactive) and 54.4% (inactive); in the assay on M14 melanoma, 48% (inactive) and 49.6% (inactive).
